Screening data from PubChem BioAssay.
TGFb inhibitor: qHTS for Inhibitors of TGF-b; HepG2 CAGA-GFP TGF-b/SMAD3 reporter, GFP fluorescence, 18 h; TGF-beta stimulated, 500 pg/mL final; Potency, µM (top dose mostly 46.1 µM), inactives show at the top dose activity, negative = inhibition, usual class: inhibitors; 1.2% of 410,000 active; further: on the % scale 0 is the no-effect control and ±100 the full control effect; nearly all actives have a fitted effect of over 65% in size
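Inhibition was scored as loss of TGF-beta-induced (500 pg/mL final, 18 hours, 37 degrees C) GFP in HEPG2 cells carrying a CAGA-GFP reporter, in DMEM with 1% FBS. Well GFP was summed per cell; Activity was normalised to unstimulated and stimulated DMSO wells, then concentration-response fitting.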
ATXN viability: Viability Counterscreen for Primary qHTS for Inhibitors of ATXN expression; S2 cells (HEK-293 line with an ATXN2-luciferase reporter) viability, CellTiter-Fluor protease fluorescence, 24 h; Potency, µM (doses to about 56.7 µM), usual class: cytotoxic; 0.49% of 400,000 active; AID 651635, 2014; further: nearly all actives have a fitted effect of over 40% in size
HepG2 viability: qHTS for Inhibitors of TGF-b: Cytotox Counterscreen; HepG2 CAGA-GFP viability, ATP luminescence, 18 h; Potency, µM (doses to about 46.1 µM), for the others: at the top dose activity change, negative = cytotoxicity, actives largely listed as cytotoxic; 0.76% of 410,000 active; AID 588856, 2011
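CellTiter-Glo luminescence gave cytotoxicity after 18 hours at 37 degrees C. The cells were HepG2 CAGA-GFP in 1% FBS DMEM, stimulated with 500 pg/mL TGF-beta after compound addition. %Activity was normalised to no-cell wells (complete cell-killing) and DMSO (no toxicity), and curves were fitted and classified.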
HT1080 IDH1KD tx: qHTS for induction of synthetic lethality in tumor cells producing 2HG: qHTS for the HT-1080-IDH1KD cell line; Potency, µM (titrated, usually from 46.1 µM), for the others: at the top dose activity, negative = toxicity, most hits filed as cytotoxic; AID 686971, 2013; 2% of 360,000 active; HT-1080 IDH1 knockdown viability, ATP luminescence, 48 h;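 further: 0% = DMSO wells and -100% = cell-free medium wells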
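Cytotoxicity counter-line: IDH1KD HT-1080, 48 h, CellTiter-Glo. Curves classed by r2, magnitude and activity.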
ATXN2 expr inh: Primary qHTS for Inhibitors of ATXN expression | Potency, µM (titrated, usually from 57 µM), for the others: top-dose activity change, negative = inhibition, actives largely listed as inhibitors | 0.72% of 360,000 active | HEK-293 ATXN2-luciferase reporter, luminescence, 24 h; further: on the % scale 0 is the no-effect control and ±100 the full control effect; nearly all actives have a fitted effect of over 55% in size
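qHTS (up to 57 uM final) was run with 24 h compound exposure of reporter cells at 37 °C. Each well was multiplexed: SteadyGlo luminescence measured ATXN2-luciferase expression after a fluorogenic Gly-Phe-AFC viability readout (25 uM final).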
HT1080-NT tox: qHTS for induction of synthetic lethality in tumor cells producing 2HG: qHTS for the HT-1080-NT fibrosarcoma cell line | HT-1080-NT fibrosarcoma viability, CellTiter-Glo ATP luminescence, 48 h | Potency, µM (doses to about 46.1 µM), for the others: top-dose activity, negative = less viability, usual class: cytotoxic | AID 686970, 2013 | 1.6% of 360,000 active;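 further: NT is the 2HG producing partner of a matched IDH1 knockdown line; 0% = DMSO-treated cells and -100% = media-only wells without cells; nearly all actives have a fitted effect of over 55% in size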
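Luminescent CellTiter-Glo readout after 48 hours of compound exposure at 37 degrees C defined viability of HT-1080-NT cells. Activity was normalized to DMSO wells and cell-free media wells; concentration-response curves were fitted and assigned curve classes.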
The depositor's hits bear a star. An excerpt weighted towards active compounds, which were near 3.8% of everything screened. The call rests on the fitted dose curve; in most records, active means well fitted curve in the direction sought with a large enough effect; inconclusive means small, poorly fitted or top-dose-only effect, or another doubt; inactive means no such curve, though single readings can be large; an effect the other way counts as inactive or inconclusive. Potency means the concentration at half of the fitted maximal effect.

Results for Cc1cccc(-n2ncc(C(=O)NCc3ccc4c(c3)OCO4)c2C2CCN(C(=O)OC(C)(C)C)CC2)c1 ?
TGFb inhibitor: -24.8%; HepG2 viability: -7.2%

How did COc1ccccc1NS(=O)(=O)c1cccc(NC(=O)Nc2cccc(Cl)c2)c1 do in these assays?
TGFb inhibitor: inconclusive; HepG2 viability: 14.1µM*; HT1080 IDH1KD tx: inconclusive; ATXN2 expr inh: 0.0%; HT1080-NT tox: -6.4%

Results for COc1ccc2[nH]cc(CCN=C(NC(=O)c3ccccc3F)Nc3nc(C)cc(C)n3)c2c1 ?
TGFb inhibitor: 29.8%; ATXN viability: inactive; HepG2 viability: 0.2%; ATXN2 expr inh: 31.6%

Results for CSc1ccc(/C=C/C(=O)c2ccc(NC(=O)C(C)C)cc2)cc1 ?
TGFb inhibitor: -12.7%; ATXN viability: inactive; HepG2 viability: 14.1µM*; HT1080 IDH1KD tx: inconclusive; ATXN2 expr inh: -13.2%; HT1080-NT tox: inconclusive

Results for Cc1cccc(C(=O)N[C@H](C(=O)Nc2ncc(C)s2)C(C)C)c1 ?
TGFb inhibitor: 11.2µM*; ATXN viability: inactive; HepG2 viability: 7.3%; HT1080 IDH1KD tx: -25.0%; ATXN2 expr inh: 8.44µM*; HT1080-NT tox: -22.5%

How did CCCCC(=O)NC(c1ccc(Cl)cc1)c1ccc2cccnc2c1O (stereo not drawn) do in these assays?
TGFb inhibitor: inconclusive; ATXN viability: inactive; HepG2 viability: -60.1%; HT1080 IDH1KD tx: inconclusive; ATXN2 expr inh: 7.94µM*; HT1080-NT tox: inconclusive

How did Cc1cc(-c2nnc3n2N=C(c2ccccc2)CS3)n[nH]1 do in these assays?
TGFb inhibitor: -14.0%; HepG2 viability: -14.9%; HT1080 IDH1KD tx: 10.2%; ATXN2 expr inh: 50.4%; HT1080-NT tox: 4.1%

How did COc1ccc(NC(=O)C(=O)NCCC2CCCCN2S(=O)(=O)c2ccccc2)cc1 (stereo not drawn) do in these assays?
TGFb inhibitor: -23.2%; ATXN viability: inactive; HepG2 viability: -37.2%; HT1080 IDH1KD tx: 13µM*; ATXN2 expr inh: -23.4%; HT1080-NT tox: inconclusive

Results for COc1ccccc1NC(=O)CSc1nc2ccccc2c2nc(-c3ccccc3)nn12 ?
TGFb inhibitor: 6.0%; ATXN viability: inconclusive; HepG2 viability: 5.9%; ATXN2 expr inh: 7.0%

Results for CC(=O)Cc1nsc(NC(=O)c2ccc(-c3cc(Cl)ccc3Cl)o2)n1 ?
TGFb inhibitor: -7.5%; ATXN viability: inconclusive; HepG2 viability: -11.1%; HT1080 IDH1KD tx: 23.1µM*; ATXN2 expr inh: -38.2%; HT1080-NT tox: 20.6µM*

How did O=C(CCl)N(c1ccccc1)c1c[nH]c2ccccc12 do in these assays?
TGFb inhibitor: 8.91µM*; ATXN viability: 25.1µM*; HepG2 viability: -99.8%; HT1080 IDH1KD tx: 6.51µM*; ATXN2 expr inh: inconclusive; HT1080-NT tox: inconclusive

How did CNC(=O)c1nn(C)c2c1C(C)(C)Cc1cnc(Nc3ccc(N4CCN(C)CC4)cc3)nc1-2 do in these assays?
ATXN2 expr inh: 1.72µM*

How did COC(=O)CN1C(=O)CSc2ccc(S(=O)(=O)Nc3cccc(Cl)c3C)cc21 do in these assays?
TGFb inhibitor: inconclusive; HepG2 viability: -24.7%

How did OC(c1ccc(F)c(F)c1)c1nc(-c2cccc(C(F)(F)F)c2)cs1 (stereo not drawn) do in these assays?
TGFb inhibitor: inconclusive; ATXN viability: inconclusive; HepG2 viability: 20µM*; HT1080 IDH1KD tx: inconclusive; ATXN2 expr inh: -23.9%; HT1080-NT tox: inconclusive

Results for CC1=C(c2ccc(C)c(C)c2)S(=O)(=O)N=C1N1CCC(C(=O)NCCc2ccc(Cl)cc2)CC1 ?
TGFb inhibitor: -39.2%; HepG2 viability: -40.6%

How did COc1cccc(/C=N/Nc2ncnc(N)c2[N+](=O)[O-])c1OC do in these assays?
TGFb inhibitor: 4.3%; ATXN viability: inactive; HepG2 viability: -12.5%; HT1080 IDH1KD tx: -1.0%; ATXN2 expr inh: 8.91µM*; HT1080-NT tox: -10.8%

What do the screens show for `Cc1ccc2[nH]c(=O)c(CN(CCc3ccccc3)C(c3nnnn3Cc3ccco3)C(C)C)cc2c1` (stereo not drawn)?
TGFb inhibitor: 20.9%; ATXN viability: inconclusive; HepG2 viability: 6.8%; HT1080 IDH1KD tx: 16.4µM*; ATXN2 expr inh: inconclusive; HT1080-NT tox: inconclusive

Results for Cc1nc(NC(=O)c2ccccc2)sc1C ?
TGFb inhibitor: 8.8%; ATXN viability: inactive; HepG2 viability: 15.8µM*; HT1080 IDH1KD tx: -13.4%; HT1080-NT tox: -20.3%

How did CC(C)[n+]1ccn(C2=C([O-])c3ccccc3C(=O)/C2=N\S(=O)(=O)c2ccccc2)c1 do in these assays?
TGFb inhibitor: 20µM*; ATXN viability: inactive; HepG2 viability: -128.3%; HT1080 IDH1KD tx: 23.1µM*; ATXN2 expr inh: -41.0%; HT1080-NT tox: 23.1µM*

Results for Cn1nnnc1SCCNCc1ccccc1OCc1ccc(Cl)cc1Cl ?
TGFb inhibitor: inconclusive; HepG2 viability: -104.4%

Results for OC[C@@H]1CN(Cc2cccc(C(F)(F)F)c2)C[C@H](n2cnc3c(NCc4ccc(F)cc4)ncnc32)O1 ?
TGFb inhibitor: inconclusive; ATXN viability: inconclusive; HepG2 viability: -1.8%; HT1080 IDH1KD tx: 20.6µM*; ATXN2 expr inh: inconclusive; HT1080-NT tox: inconclusive

Results for COc1ccc(-c2cn[nH]c2-c2ccc(O)cc2O)cc1 ?
TGFb inhibitor: -8.0%; ATXN viability: inactive; HepG2 viability: 3.0%; HT1080 IDH1KD tx: 3.7%; ATXN2 expr inh: -4.4%; HT1080-NT tox: 2.3%

Results for CC(=O)c1ccc(OCC(=O)N2CCCCC2)cc1 ?
ATXN viability: inactive; ATXN2 expr inh: 46.5%

What do the screens show for `CC(C)(C)n1ncc2c(=O)n(Cc3ccc(F)cc3Cl)cnc21`?
TGFb inhibitor: -5.7%; HepG2 viability: -38.4%
